This note sets out measurements from PubChem BioAssay (EPA / NIEHS).

Assay [1] is described as follows: VALA_TUBHUV_Agonist_CellCount: Viability Assessment in the VALA Sciences human Umbilical Vein Endothelial Tubule Formation (TUBHUV) Agonism Assay (AID 2284309). In short, it runs like this: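 Viability endpoint by fluorescent imaging of fixed nuclear/CD31-stained HUVEC–HDF co-cultures. Readout is cell count, fitted upward against 0.1% DMSO. Compound exposure was 72 h in 10 ng/ml VEGF, after 3-day co-culture priming.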

A short description of assay [2]: VALA_TUBHUV_Antagonist_CellCount: Viability Assessment in the VALA Sciences human Umbilical Vein Endothelial Tubule Formation (TUBHUV) Antagonism Assay (AID 2284310). The gist of the method:
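Read-out is imaged cell count after nuclear and CD31 staining, fitted against 0.1% DMSO vehicle. Compounds were added for 3 days, in 10 ng/ml VEGF assay medium, to HUVEC–HDF co-cultures pre-grown 3 days.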

The nature of assay [3]: VALA_TUBIPS_Agonist_TubuleLength: VALA Sciences human iPS-derived Endothelial Tubule Formation (TUBIPS) Agonism Assay (AID 2284311). The gist of the method:
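Agonist-mode readout is the gain in imaged tubule length versus DMSO baseline. It was measured by fluorescence high-content imaging 72 h after dosing human iPSC-derived endothelial cells.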

A short description of assay [4]: VALA_MIGHUV2_Bcatenin: VALA Sciences human Umbilical Vein Endothelial Cell Migration (MIGHUV) Assay, Nuclear Translocation of beta-Catenin after Recovery (AID 2284315). The gist of the method: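 Nuclear beta-catenin imaged by immunofluorescence with Hoechst counterstain in fixed HUVEC, 24 h after scratch wounding and chemical addition. Six-point concentration-response in triplicate; activity scored as signal increase over 0.1% DMSO vehicle.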

Assay [5] in a line: VALA_MIGHUV2_WoundArea: VALA Sciences human Umbilical Vein Endothelial Cell Migration (MIGHUV) Assay, Area of Scratch Wound after Recovery (AID 2284316). The gist of the method:
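Wound-area endpoint read by fluorescence imaging of Hoechst-stained nuclei after a 24 h recovery period following scratch of HUVEC monolayers (9000 cells/well). Chemicals dosed within 30 min post-scratch, triplicate 6-point series, 0.1% DMSO vehicle; Cytochalasin D positive control.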

Assay [6] is described as follows: IUF_NPC2a_radial_glia_migration_120hr: Leibniz Research Institute for Environmental Medicine (IUF) 120-hour Neural Progenitor Cell Migration Assay for Radial Glia Migration (NPC2a) (AID 2284298; active means hit-call score of the fitted dose curve at least 0.9, where 1 is the maximum; inactive means score below 0.9). In short, it runs like this:
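In this multiplexed test, fetal hNPC spheres migrate radially on poly-D-lysine/laminin in N2 medium (37C, 5% CO2, pH 7.2-7.6) under continuous compound exposure over five days. Migration is scored at 120 h from automated Hoechst nuclear imaging.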

A short description of assay [7]: IUF_NPC2a_radial_glia_migration_72hr: Leibniz Research Institute for Environmental Medicine (IUF) 72-hour Neural Progenitor Cell Migration Assay for Radial Glia Migration (NPC2a) (AID 2284299; active means hit-call score of the fitted dose curve at least 0.9, where 1 is the maximum; inactive means score below 0.9). In short, it runs like this:
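Radial glia migration (µm, sphere core edge to migration front, four directions averaged) from brightfield images at 72 h; hNPC spheres differentiating on PDL/laminin in N2 medium, compound exposure at 7 concentrations from plating.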

The nature of assay [8]: IUF_NPC2b_neuronal_migration_120hr: Leibniz Research Institute for Environmental Medicine (IUF) 120-hour Neural Progenitor Cell Migration Assay for Neuron Migration (NPC2b) (AID 2284300; active means hit-call score of the fitted dose curve at least 0.9, where 1 is the maximum; inactive means score below 0.9). The gist of the method:
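Neurons identified by TUBB3 immunostaining and Hoechst nuclei; migration distance measured automatically on fixed wells at 120 h, normalized to glia migration. Exposure spanned five days of differentiation in N2 medium, seven test concentrations.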

The nature of assay [9]: IUF_NPC3_neuronal_differentiation_120hr: Leibniz Research Institute for Environmental Medicine (IUF) 120-hour Neuronal Differentiation Assay (NPC3) (AID 2284301; active means hit-call score of the fitted dose curve at least 0.9, where 1 is the maximum; inactive means score below 0.9). The gist of the method: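 Neuronal differentiation of primary human neural progenitors measured by high-content imaging: percent TUBB3+ of Hoechst+ nuclei within migrated area at 120 h, seven-point serial dilution plus solvent control, gain or loss relative to DMSO.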

Assay [10] is described as follows: IUF_NPC4_neurite_length_120hr: Leibniz Research Institute for Environmental Medicine (IUF) 120-hour Neuronal Morphology Assay for Neurite Length (NPC4) (AID 2284302; active means hit-call score of the fitted dose curve at least 0.9, where 1 is the maximum; inactive means score below 0.9). The gist of the method:
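Neurons from differentiating human fetal neural progenitor spheres are scored for average neurite length after five days of compound exposure. Fitting uses DMSO as negative control.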

Assay [11] is described as follows: IUF_NPC5_oligodendrocyte_differentiation_120hr: Leibniz Research Institute for Environmental Medicine (IUF) 120-hour Oligodendrocyte Differentiation Assay (NPC5) (AID 2284304).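 Further: primary human fetal neural progenitor spheres plated to migrate and differentiate; share of O4-positive cells among Hoechst nuclei found by CNN image analysis.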 The gist of the method: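 Human primary NPC neurospheres migrating and differentiating on laminin for 120 h under continuous compound exposure (serial dilution, solvent control). Endpoint: percent O4+ oligodendrocytes among Hoechst nuclei, detected by CNN image analysis, with DMSO as negative control.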

A short description of assay [12]: IUF_NPC4_neurite_area_120hr: Leibniz Research Institute for Environmental Medicine (IUF) 120-hour Neuronal Morphology Assay for Neurite Area (NPC4) (AID 2284305). The gist of the method: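 Endpoint at 120 h: automated imaging of TUBB3/Hoechst-stained differentiating human neural progenitor spheres, neurite area per neuron from skeletonization. DMSO solvent control, not above 0.1%, set the baseline; medium was half-replaced on day 3.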

The nature of assay [13]: IUF_NPC2-5_cytotoxicity_72hr: Cytotoxicity Assessment at 72 hours in the Leibniz Research Institute for Environmental Medicine (IUF) Neural Progenitor Cell Migration and Differentiation Assay for Cytotoxicity (NPC2-5) (AID 2284306).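 Further: LDH release into supernatant measured by resorufin fluorescence marking membrane damage.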 The gist of the method:
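Primary human neural progenitor spheres migrate and differentiate on laminin. Compound is present from the start of differentiation, with DMSO kept at or below 0.1%. At 72 h, supernatant LDH is quantified fluorometrically, with values fitted in the positive direction.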

Assay [14] in a line: IUF_NPC2-5_cytotoxicity_120hr: Cytotoxicity Assessment at 120 hours in the Leibniz Research Institute for Environmental Medicine (IUF) Neural Progenitor Cell Migration and Differentiation Assay (NPC2-5) (AID 2284307).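 On AC50: LDH released into supernatant as membrane damage marker via resorufin fluorescence.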 In short, it runs like this:
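Fluorescence (RFU) from LDH-driven resazurin reduction in medium supernatants measured loss of membrane integrity after 120 h of compound exposure of differentiating primary human neural progenitor spheres on an extracellular matrix.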

The nature of assay [15]: IUF_NPC2-5_cell_number_120hr: Cell Number Assessment at 120 hours in the Leibniz Research Institute for Environmental Medicine (IUF) Neural Progenitor Cell Migration and Differentiation Assay (NPC2-5) (AID 2284308; active means hit-call score of the fitted dose curve at least 0.9, where 1 is the maximum; inactive means score below 0.9;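 further: count of Hoechst-stained nuclei in migration zone around plated human neural progenitor spheres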). The gist of the method: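 Cell number is taken as all Hoechst-positive nuclei detected in the area into which cells migrate out of the sphere, scored at 120 h and referenced to DMSO solvent control, which was kept at no more than 0.1%.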

Assay [16] in a line: IUF_NPC2-5_viability_120hr: Viability Assessment at 120 hours in the Leibniz Research Institute for Environmental Medicine (IUF) Neural Progenitor Cell Migration and Differentiation Assay (NPC2-5) (AID 2284312; active means hit-call score of the fitted dose curve at least 0.9, where 1 is the maximum; inactive means score below 0.9). The gist of the method: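 Human fetal (GW 16-19) neural progenitor spheres of 0.3 mm were plated on poly-D-lysine/laminin in N2 differentiation medium and exposed from day 0 for 120 h, with half-medium refresh at day 3. Viability was read as alamar blue resazurin-to-resorufin fluorescence against DMSO.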

Another assay relates to IYD (gene 389434). Description: CCTE_GLTED_hIYD: CCTE's human Iodotyrosine Deiodinase (xIYD) Inhibition Assay, Great Lakes Toxicology and Ecology Division (GLTED) Lab (AID 2284317).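 Further: cell-free human IYD enzyme made in baculovirus insect cells; iodide freed from monoiodotyrosine measured by cerium arsenite color change at 420 nm.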 The gist of the method:
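In the IYD assay, iodide released from MIT by insect-cell-expressed human enzyme was quantified after 3 h via Sandell-Kolthoff rate at 420 nm, with plate-wise normalization to MNT and solvent controls.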

A short description of assay [17]: CCTE_Mundy_HCI_iCellGluta_NOG_NeuriteLength: CCTE's Neurite Outgrowth Assay in iCellGluta cells for Neurite Length, Mundy Lab (AID 2284318). The gist of the method:
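Automated high-content imaging of betaIII-tubulin (Alexa Fluor-488) and Hoechst-stained cells gave neurite length, normalized to the DMSO baseline.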

Assay [18] can be described thus: VALA_TUBIPS_Antagonist_TubuleLength: VALA Sciences human iPS-derived Endothelial Tubule Formation (TUBIPS) Antagonist Assay (AID 2284313). The gist of the method:
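Tubule length was quantified by high-content imaging of CD31- and nuclear-stained cells, with 0.1% DMSO as neutral and 100 uM suramin as inhibition control. Compounds were applied for 3 days, in 10 ng/ml VEGF, to cultures pre-grown 3 days.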

Assay [19] in a line: VALA_MIGHUV2_CellCount: Viability Assessment in the VALA Sciences human Umbilical Vein Endothelial Cell Migration (MIGHUV) Assay, Area of Scratch Wound after Recovery (AID 2284314). The gist of the method:
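Viability read-out: Hoechst-stained nuclei counted by fluorescence imaging after a 24 h recovery period in fixed, scratched HUVEC plates. Compound was dosed within 30 min of scratching at six concentrations (triplicate); DMSO at 0.1 % served as baseline.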

Results filed as inconclusive are left out. Calls of active or inactive are those of the source. How the source made its calls, unless noted: active means hit-call score of the fitted dose curve at least 0.9, where 1 is the maximum; inconclusive means response in the unintended direction; inactive means score below 0.9.

`O=C1OC(c2ccc(O)cc2)(c2ccc(O)cc2)c2ccccc21`: the outcome in assay [1], in [2], in assay [3], in [4] and in assay [5] was inactive.

On to `CN(C)CCCN1c2ccccc2Sc2ccc(Cl)cc21`, for which the AC50 in [6] was 14.2 µM (active); in [7], 15.1 µM (active); in [8], 15 µM (active); in assay [9], 7.59 µM (active); in assay [10] it was 6.02 µM (active); in assay [11], 0.756 µM (active). Moreover, the AC50 in [12] is 8.38 µM (active); in [13], 15.3 µM (active); in assay [14], 5.75 µM (active); in assay [15] it was 12.8 µM (active); in assay [16], 10.9 µM (active).

For the compound `CCN(CC)CCOc1ccc(C(=C(Cl)c2ccccc2)c2ccccc2)cc1`, in the assay on IYD (gene 389434), the AC50 is 16 µM (active).

As to `O=C1NC(=O)C(c2ccccc2)(c2ccccc2)N1`, the outcome in [6], in [7], in [8], in assay [9], in [10] and in [11] was inactive. In addition, the call in [12], in [13], in assay [14], in assay [15] and in assay [16] was inactive.

Regarding `OCC(O)CO`, the call in [6], in assay [7], in assay [8], in [9], in [10] and in [11] was inactive. In addition, the compound was classed as inactive in assay [12], in [13], in assay [14], in [15], in [16] and in assay [17].

With `Nc1nc(Cl)nc2c1ncn2[C@H]1C[C@H](O)[C@@H](CO)O1`, the AC50 was 1.56 µM (active) in assay [1], 1.78 µM (active) in assay [18], 2.48 µM (active) in [19] and 28.9 µM (active) in assay [5]. Further, the compound was called inactive in assay [2] and in assay [4].

Take `CCCCCCCCCCCCCCOS(=O)(=O)O`: in the assay on IYD (gene 389434), the AC50 was 29.6 µM (active).

As to `CC(=O)CC(c1ccccc1)c1c(O)c2ccccc2oc1=O` (centres undefined), the compound was called inactive in [6], in [7], in assay [8], in [9], in assay [10] and in [11]. Further, the compound was classed as inactive in assay [12], in assay [13], in [14], in assay [15], in assay [16] and in assay [17].

Turning to `CCCCC(CC)COP(=O)(OCC(CC)CCCC)OCC(CC)CCCC` (centres undefined), the call in assay [1], in assay [2] and in [19] was inactive.

For the compound `COC(=O)[C@H]1[C@H]2C[C@@H]3c4[nH]c5cc(OC)ccc5c4CCN3C[C@H]2C[C@@H](OC(=O)c2cc(OC)c(OC)c(OC)c2)[C@@H]1OC`, the compound was classed as inactive in [1], in [3], in assay [19] and in assay [5].

Consider `O=Cc1ccccc1C=O`, for which the AC50 in the assay on IYD (gene 389434) is 60.2 µM (active).

As for `Cc1ccc(-c2cc(C(F)(F)F)nn2-c2ccc(S(N)(=O)=O)cc2)cc1`, the outcome in assay [1], in assay [2], in assay [3], in assay [19] and in [5] was inactive.

As for `Cc1c(C)c2c(c(C)c1O)CCC(C)(COc1ccc(CC3SC(=O)NC3=O)cc1)O2` (centres undefined), the half-maximal activity concentration (AC50) in the assay with IYD (gene 389434) is 94.7 µM (active).

As to `S=c1[nH]c2ccccc2s1`, in the assay on IYD (gene 389434), the result was inactive.

The term AC50 denotes the concentration at which the activity in the assay is half-maximal.
